In ChEMBL document CHEMBL2218924, “A broad activity screen in support of a chemogenomic map for kinase signalling research and drug discovery” (Biochem J, 2013) one finds residual activity data, which are given here for one compound.

The target in assay [1] is T1, Ephrin type-A receptor 3 (Homo sapiens) (UniProt P29320).
T1 sequence (whole entry): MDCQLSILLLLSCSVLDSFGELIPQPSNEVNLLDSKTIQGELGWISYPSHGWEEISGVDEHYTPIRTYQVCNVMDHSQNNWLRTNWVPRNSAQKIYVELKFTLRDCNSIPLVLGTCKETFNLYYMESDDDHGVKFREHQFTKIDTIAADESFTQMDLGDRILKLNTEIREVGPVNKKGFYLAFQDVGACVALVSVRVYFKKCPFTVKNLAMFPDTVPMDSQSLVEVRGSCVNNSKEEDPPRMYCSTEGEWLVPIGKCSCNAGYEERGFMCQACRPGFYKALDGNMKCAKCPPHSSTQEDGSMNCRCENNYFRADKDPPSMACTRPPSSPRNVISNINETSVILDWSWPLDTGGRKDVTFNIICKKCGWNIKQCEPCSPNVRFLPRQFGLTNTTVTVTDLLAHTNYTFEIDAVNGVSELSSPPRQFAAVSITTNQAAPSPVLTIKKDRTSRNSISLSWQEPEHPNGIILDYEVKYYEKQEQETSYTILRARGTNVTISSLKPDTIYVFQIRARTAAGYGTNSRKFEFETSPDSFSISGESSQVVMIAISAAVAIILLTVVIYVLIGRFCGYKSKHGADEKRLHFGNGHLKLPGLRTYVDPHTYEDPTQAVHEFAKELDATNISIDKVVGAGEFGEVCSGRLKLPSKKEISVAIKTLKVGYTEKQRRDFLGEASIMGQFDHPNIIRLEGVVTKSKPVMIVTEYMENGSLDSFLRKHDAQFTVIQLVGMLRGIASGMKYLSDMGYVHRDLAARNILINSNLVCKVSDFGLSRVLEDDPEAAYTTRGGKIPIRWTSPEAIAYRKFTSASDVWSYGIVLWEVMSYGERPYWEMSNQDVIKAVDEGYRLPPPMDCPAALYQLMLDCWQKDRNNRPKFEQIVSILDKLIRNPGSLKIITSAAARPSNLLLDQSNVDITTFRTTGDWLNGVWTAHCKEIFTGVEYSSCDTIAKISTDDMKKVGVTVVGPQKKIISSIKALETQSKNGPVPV
The note with it: at 10 µM.

In assay [2] the target is Ephrin type-A receptor 4 (Homo sapiens) (UniProt P54764). The note with it: at 1 µM.
The target is the same in assay [3]. Conditions: at 10 µM.
The target of assay [4] is Ephrin type-A receptor 5 (Homo sapiens) (UniProt P54756). Conditions: at 1 µM.
Assay [5] has the same target. Conditions: at 10 µM.
For assay [6], the target named is Ephrin type-A receptor 7 (Homo sapiens) (UniProt Q15375). The note with it: at 1 µM.
Assay [7] shares this target. The note with it: at 10 µM.
Assay [8] concerns the target T2, Ephrin type-A receptor 8 (Homo sapiens) (UniProt P29322).
T2 sequence (whole entry): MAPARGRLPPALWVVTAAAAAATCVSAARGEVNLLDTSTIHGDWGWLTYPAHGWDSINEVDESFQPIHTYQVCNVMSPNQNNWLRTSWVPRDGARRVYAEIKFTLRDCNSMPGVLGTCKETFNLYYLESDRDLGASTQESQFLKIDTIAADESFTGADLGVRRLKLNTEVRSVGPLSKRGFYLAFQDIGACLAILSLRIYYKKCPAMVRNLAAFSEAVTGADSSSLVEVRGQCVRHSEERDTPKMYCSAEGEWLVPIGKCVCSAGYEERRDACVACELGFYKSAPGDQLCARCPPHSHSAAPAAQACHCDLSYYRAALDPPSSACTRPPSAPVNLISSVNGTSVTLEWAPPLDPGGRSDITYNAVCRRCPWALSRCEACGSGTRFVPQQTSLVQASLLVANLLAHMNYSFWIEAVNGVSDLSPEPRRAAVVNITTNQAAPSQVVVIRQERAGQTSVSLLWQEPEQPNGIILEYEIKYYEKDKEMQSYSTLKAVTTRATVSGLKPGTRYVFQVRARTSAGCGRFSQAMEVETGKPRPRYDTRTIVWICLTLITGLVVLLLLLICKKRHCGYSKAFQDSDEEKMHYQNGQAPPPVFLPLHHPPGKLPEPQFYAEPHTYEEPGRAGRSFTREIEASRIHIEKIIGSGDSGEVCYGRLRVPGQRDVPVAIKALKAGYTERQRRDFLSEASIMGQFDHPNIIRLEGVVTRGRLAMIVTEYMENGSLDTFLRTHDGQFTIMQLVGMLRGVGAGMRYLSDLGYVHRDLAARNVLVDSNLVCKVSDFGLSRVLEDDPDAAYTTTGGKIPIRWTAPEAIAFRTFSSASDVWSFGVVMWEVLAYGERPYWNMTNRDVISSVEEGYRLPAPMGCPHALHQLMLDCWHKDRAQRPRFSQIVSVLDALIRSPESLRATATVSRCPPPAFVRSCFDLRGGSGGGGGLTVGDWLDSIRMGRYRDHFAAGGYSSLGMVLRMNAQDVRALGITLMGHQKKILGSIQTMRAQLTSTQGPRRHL
Conditions: at 1 µM.

In assay [9] the target is T2, Ephrin type-A receptor 8 (Homo sapiens). Conditions: at 10 µM.
The target of assay [10] is T3, Ephrin type-B receptor 1 (Homo sapiens) (UniProt P54762).
T3 sequence (whole entry): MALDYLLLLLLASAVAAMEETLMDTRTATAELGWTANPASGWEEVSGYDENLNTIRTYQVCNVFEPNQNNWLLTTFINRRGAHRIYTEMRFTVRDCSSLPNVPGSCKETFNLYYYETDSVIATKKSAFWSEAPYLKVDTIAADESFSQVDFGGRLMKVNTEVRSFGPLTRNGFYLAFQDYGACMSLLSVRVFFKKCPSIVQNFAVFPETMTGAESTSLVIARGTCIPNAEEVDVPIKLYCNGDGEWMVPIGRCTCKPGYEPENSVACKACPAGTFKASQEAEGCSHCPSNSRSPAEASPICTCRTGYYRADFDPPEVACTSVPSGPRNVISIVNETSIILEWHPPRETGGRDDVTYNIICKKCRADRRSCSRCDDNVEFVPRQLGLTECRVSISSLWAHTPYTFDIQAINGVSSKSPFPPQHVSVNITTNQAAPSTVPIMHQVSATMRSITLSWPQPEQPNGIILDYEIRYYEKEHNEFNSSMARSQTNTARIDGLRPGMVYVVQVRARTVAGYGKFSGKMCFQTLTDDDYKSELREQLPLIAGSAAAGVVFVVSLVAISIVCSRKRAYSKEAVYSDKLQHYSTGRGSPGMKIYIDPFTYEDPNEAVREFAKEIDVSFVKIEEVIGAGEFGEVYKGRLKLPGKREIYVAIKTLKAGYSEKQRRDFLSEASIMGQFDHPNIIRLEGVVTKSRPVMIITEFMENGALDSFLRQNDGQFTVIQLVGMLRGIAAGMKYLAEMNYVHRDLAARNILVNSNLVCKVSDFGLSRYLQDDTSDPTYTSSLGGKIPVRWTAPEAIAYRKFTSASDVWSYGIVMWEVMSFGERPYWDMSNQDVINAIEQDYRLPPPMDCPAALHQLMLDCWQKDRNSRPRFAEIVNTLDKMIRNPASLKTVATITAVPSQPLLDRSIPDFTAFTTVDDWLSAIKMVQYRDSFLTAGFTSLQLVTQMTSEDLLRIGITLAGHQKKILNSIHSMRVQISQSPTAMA
Conditions: at 1 µM.

Assay [11] has as its target T3, Ephrin type-B receptor 1 (Homo sapiens). The note with it: at 10 µM.
Assay [12] addresses T4, Ephrin type-B receptor 3 (Homo sapiens) (UniProt P54753).
T4 sequence (whole entry): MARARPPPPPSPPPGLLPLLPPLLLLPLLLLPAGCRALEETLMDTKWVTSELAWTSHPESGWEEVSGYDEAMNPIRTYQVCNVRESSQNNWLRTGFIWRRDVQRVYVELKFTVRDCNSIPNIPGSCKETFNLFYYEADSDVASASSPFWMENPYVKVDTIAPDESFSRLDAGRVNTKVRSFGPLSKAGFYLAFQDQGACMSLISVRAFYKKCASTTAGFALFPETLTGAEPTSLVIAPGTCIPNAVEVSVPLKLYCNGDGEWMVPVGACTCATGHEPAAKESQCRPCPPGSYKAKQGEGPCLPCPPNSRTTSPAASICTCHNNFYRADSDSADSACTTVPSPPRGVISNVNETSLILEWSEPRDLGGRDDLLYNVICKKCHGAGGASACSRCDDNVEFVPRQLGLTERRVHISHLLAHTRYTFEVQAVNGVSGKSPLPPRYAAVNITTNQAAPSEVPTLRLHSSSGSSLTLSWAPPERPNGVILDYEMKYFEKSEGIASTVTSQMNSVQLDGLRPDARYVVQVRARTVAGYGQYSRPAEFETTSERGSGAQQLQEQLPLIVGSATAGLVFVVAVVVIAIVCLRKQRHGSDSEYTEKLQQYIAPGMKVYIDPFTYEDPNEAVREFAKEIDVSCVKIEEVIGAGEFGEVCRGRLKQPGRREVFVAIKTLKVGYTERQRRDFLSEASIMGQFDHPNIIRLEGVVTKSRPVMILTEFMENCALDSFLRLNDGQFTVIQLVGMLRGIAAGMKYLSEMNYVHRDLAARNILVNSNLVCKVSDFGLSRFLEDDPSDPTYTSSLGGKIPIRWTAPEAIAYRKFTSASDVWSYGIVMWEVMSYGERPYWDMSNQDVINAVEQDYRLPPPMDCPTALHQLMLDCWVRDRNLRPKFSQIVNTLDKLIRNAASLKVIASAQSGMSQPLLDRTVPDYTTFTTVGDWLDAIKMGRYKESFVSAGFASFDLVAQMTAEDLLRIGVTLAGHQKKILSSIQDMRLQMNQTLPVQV
The note with it: at 10 µM.

Assay [13] concerns the target T5, Ephrin type-B receptor 4 (Homo sapiens) (UniProt P54760).
T5 sequence (whole entry): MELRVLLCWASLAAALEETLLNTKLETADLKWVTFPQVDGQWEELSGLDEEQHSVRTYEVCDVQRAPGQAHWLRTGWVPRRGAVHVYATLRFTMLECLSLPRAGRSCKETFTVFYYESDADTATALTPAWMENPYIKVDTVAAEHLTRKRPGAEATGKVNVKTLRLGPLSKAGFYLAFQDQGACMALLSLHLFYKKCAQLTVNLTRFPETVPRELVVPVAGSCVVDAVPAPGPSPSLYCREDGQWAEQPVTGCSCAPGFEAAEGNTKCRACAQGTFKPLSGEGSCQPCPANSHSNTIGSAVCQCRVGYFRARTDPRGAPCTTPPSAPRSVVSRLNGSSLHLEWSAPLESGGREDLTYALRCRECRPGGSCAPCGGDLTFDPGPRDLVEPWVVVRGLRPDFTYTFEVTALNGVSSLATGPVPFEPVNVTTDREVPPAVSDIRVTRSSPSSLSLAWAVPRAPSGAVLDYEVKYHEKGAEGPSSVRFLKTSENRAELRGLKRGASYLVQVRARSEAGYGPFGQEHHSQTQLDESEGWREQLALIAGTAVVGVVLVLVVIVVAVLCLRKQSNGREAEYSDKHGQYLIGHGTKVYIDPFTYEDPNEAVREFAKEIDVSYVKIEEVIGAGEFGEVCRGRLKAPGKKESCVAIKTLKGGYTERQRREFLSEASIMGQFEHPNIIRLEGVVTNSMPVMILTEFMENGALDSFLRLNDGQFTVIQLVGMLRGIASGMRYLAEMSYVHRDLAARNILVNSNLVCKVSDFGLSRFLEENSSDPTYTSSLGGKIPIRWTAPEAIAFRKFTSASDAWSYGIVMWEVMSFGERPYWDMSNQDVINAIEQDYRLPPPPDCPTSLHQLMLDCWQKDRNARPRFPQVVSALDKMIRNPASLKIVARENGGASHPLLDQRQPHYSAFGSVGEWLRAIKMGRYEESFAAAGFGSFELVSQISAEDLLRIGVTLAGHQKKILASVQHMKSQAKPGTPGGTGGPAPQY
The note with it: at 1 µM.

For assay [14], the target named is T5, Ephrin type-B receptor 4 (Homo sapiens). Conditions: at 10 µM.
Assay [15] deals with Receptor tyrosine-protein kinase erbB-4 (Homo sapiens) (UniProt Q15303). The note with it: at 1 µM.
Assay [16] shares this target. Conditions: at 10 µM.
The target in assay [17] is Focal adhesion kinase 1 (Homo sapiens) (UniProt Q05397). Conditions: at 1 µM.

Chain of Ephrin type-A receptor 7 (Homo sapiens) (Q15375 28-998 limits assumed): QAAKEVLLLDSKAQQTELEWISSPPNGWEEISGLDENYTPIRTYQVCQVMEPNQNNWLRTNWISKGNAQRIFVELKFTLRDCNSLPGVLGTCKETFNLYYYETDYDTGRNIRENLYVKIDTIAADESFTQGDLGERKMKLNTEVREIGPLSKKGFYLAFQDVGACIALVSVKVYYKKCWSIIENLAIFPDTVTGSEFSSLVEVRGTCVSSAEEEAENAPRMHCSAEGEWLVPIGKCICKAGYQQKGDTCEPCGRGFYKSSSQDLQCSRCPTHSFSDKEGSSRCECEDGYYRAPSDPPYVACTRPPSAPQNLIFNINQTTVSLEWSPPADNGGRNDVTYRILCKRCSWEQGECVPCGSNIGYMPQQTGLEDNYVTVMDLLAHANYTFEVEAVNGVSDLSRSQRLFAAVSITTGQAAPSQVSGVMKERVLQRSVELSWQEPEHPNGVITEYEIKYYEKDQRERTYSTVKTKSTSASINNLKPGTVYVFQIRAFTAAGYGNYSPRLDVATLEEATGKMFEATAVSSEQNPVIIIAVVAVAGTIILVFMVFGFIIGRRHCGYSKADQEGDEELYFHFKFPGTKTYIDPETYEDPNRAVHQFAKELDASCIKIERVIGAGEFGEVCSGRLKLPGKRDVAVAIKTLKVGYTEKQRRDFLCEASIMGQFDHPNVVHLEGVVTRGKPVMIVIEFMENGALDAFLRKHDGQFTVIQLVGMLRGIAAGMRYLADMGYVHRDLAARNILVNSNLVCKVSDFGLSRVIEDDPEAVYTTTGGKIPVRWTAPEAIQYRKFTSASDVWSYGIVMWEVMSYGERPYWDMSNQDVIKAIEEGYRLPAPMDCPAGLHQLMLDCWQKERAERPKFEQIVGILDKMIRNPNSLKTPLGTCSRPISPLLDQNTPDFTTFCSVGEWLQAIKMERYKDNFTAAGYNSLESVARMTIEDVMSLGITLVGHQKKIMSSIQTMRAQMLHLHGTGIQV
Chain of Ephrin type-A receptor 5 (Homo sapiens) (P54756 whole entry): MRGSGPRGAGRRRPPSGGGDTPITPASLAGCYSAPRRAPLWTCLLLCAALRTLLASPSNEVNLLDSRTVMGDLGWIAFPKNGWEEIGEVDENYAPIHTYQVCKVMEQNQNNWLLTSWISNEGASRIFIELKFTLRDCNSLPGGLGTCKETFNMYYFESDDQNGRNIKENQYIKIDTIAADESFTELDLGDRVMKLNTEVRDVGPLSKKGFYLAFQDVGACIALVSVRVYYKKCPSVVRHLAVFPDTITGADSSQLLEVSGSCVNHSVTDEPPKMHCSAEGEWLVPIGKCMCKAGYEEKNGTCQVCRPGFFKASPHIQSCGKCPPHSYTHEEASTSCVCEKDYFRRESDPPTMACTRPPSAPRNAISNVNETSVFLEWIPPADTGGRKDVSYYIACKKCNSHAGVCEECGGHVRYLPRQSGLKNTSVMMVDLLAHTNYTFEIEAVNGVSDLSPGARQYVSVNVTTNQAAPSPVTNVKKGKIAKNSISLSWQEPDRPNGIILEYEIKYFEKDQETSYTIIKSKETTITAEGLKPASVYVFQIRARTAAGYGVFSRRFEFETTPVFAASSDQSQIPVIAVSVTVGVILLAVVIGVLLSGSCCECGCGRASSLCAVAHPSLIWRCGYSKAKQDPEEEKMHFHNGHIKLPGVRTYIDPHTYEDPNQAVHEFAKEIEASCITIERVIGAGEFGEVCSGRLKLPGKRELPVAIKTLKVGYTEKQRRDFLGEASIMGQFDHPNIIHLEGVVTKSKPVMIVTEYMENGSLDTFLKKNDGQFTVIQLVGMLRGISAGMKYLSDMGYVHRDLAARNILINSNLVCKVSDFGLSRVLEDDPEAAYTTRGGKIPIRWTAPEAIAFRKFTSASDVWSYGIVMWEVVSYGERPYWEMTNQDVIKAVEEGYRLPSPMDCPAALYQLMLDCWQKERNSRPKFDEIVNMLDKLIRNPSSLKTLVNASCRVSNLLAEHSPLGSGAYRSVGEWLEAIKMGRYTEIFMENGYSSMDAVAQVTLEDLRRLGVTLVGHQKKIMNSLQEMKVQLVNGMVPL
Chain of Ephrin type-A receptor 4 (Homo sapiens) (P54764 whole entry): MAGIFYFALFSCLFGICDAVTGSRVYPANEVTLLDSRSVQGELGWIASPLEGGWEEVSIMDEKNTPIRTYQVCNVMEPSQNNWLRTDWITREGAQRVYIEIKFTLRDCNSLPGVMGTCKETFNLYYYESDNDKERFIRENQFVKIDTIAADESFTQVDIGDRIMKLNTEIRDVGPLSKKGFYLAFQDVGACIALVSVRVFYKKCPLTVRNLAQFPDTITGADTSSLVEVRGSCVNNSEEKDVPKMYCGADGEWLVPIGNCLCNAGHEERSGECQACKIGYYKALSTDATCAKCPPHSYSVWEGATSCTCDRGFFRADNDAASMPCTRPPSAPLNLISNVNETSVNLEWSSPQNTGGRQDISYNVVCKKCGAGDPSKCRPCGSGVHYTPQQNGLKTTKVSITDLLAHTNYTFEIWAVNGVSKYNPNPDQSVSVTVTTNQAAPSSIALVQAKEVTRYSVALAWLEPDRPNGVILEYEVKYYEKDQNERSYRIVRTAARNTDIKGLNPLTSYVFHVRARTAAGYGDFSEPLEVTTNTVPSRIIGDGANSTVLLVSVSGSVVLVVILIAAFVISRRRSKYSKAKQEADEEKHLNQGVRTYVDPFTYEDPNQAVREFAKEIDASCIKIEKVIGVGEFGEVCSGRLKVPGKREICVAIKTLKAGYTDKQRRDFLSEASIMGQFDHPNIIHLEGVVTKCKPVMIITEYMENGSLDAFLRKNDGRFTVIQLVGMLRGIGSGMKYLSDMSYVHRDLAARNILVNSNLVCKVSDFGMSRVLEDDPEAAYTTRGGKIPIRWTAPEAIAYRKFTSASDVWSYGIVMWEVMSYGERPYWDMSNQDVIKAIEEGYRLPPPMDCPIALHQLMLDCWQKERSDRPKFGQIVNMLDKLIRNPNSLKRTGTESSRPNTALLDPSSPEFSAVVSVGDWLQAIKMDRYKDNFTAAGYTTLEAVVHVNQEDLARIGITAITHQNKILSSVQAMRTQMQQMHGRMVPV
Chain of Receptor tyrosine-protein kinase erbB-4 (Homo sapiens) (Q15303 whole entry): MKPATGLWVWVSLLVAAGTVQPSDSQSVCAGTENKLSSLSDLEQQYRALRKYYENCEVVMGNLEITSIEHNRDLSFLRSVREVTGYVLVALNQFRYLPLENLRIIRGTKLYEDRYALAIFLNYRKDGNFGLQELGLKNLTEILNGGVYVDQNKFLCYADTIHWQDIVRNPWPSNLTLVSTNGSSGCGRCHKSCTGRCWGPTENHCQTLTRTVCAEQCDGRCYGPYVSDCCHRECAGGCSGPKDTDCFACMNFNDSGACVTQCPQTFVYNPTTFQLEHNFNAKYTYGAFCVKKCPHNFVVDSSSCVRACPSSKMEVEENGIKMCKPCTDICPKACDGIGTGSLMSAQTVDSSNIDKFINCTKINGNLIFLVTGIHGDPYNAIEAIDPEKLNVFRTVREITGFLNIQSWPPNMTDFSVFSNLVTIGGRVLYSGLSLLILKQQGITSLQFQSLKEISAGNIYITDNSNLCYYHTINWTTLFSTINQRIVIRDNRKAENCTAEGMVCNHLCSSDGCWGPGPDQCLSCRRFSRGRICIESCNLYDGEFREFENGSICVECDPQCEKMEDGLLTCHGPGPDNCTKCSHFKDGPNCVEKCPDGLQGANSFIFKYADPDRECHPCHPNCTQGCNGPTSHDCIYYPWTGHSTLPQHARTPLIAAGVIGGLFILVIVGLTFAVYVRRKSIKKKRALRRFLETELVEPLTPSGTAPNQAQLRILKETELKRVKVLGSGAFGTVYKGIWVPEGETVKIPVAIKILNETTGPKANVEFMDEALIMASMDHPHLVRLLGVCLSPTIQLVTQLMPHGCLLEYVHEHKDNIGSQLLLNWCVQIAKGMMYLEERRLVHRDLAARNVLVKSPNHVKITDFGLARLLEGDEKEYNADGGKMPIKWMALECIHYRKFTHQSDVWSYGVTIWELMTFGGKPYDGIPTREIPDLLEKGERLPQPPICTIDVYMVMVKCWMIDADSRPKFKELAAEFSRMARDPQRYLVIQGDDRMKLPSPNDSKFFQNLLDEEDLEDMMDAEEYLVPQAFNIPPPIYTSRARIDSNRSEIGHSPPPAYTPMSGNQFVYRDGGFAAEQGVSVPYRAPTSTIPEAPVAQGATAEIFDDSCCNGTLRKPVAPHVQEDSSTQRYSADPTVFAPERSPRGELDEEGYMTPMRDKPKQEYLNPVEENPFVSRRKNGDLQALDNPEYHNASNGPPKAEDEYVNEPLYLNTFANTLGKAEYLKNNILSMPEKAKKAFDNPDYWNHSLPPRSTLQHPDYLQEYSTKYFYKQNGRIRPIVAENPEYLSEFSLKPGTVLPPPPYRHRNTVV

For `COc1cc2ncnc(Nc3cccc(Cl)c3)c2cc1OC`, the residual activity in assay [1] was found to be 42%; in assay [2], 103%; in assay [3], 57%; in assay [4] it was 77%; in assay [5], 27%; in [6] it was 73%. The residual activity worked out at 22% in [7]; 85% in [8]; 35% in assay [9]; 84% in [10]; 24% in assay [11]; 121% in assay [12]. The residual activity in assay [13] was determined as 45%; in [14] it was 5%; in assay [15] it was 35%; in assay [16] it was 4%; in assay [17] it was 146%.

As a reminder, the residual activity is the signal under treatment as a percentage of the control signal.
